Assay outcomes from PubChem.
HepG2 viability – HepG2 cytotoxicity, counter-screen for TGF-b inhibitors. HepG2 CAGA-GFP viability, ATP luminescence, 18 h. Potency, µM (top dose mostly 46.1 µM), for the others: at the highest dose activity change, negative = cytotoxicity, usual class: cytotoxic. actives 0.76% (n = 410,000). AID 588856
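HepG2 CAGA-GFP cells (1000/well, DMEM with 1% FBS) received compound, then TGF-beta at 500 pg/mL final, and were incubated 18 hours at 37 degrees C. Viability was read by CellTiter-Glo luminescence. Media-only wells were set as complete cell-killing and DMSO as no toxicity.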
HT1080 IDH1KD tx – kills HT-1080 cells with IDH1 knockdown. HT-1080 IDH1 knockdown viability, ATP luminescence, 48 h. actives 2% (n = 360,000). Potency, µM (top dose mostly 46.1 µM), inactives show at the highest dose activity, negative = toxicity, usual class: cytotoxic;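 also: 0% = DMSO wells and -100% = cell-free medium wells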
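Luminescent ATP read-out (CellTiter-Glo, 10 min at room temperature) after 48 h compound exposure at 37 °C gave viability of IDH1-knockdown HT-1080 cells. Activity was normalised to DMSO and cell-free wells, then fitted as concentration-response curves.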
TDP1 cell noCPT – qHTS for Inhibitors of human tyrosyl-DNA phosphodiesterase 1 (TDP1): qHTS in cells in absence of CPT. DT40 Tdp1-/- hTDP1 cells, no CPT, ATP luminescence, 48 h. Potency, µM (series often up to 46.2 µM), for the others: at the top dose activity change, negative = growth inhibition, actives largely listed as inhibitors. actives 15% (n = 420,000); also: % is scaled to controls: 0 for no effect and ±100 for the full control effect; nearly all actives have a fitted effect of over 55% in size
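DT40 Tdp1-/-;hTDP1 cells, no CPT (DMSO vehicle only), 400 cells/well; compounds pin-transferred; ≥48 hr, 37 °C; CellTiter-Glo 30 min RT dark, luminescence read.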
HT1080-NT tox – kills 2HG-producing HT-1080-NT fibrosarcoma cells; actives 1.6% (n = 360,000); Potency, µM (series often up to 46.1 µM), without a hit: top-dose activity, negative = less viability, actives largely listed as cytotoxic; HT-1080-NT fibrosarcoma viability, CellTiter-Glo ATP luminescence, 48 h;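 also: NT is the 2HG producing partner of a matched IDH1 knockdown line; 0% = DMSO-treated cells and -100% = media-only wells without cells; nearly all actives have a fitted effect of over 55% in size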
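Toxicity toward the 2HG-producing NT line was scored as %Activity, normalised to DMSO and no-cell wells, from CellTiter-Glo luminescence after 48 hours' treatment.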
DT40 TDP1 CPT – growth inhibition of DT40 Tdp1-/-;hTDP1 cells with camptothecin (screen for TDP1 inhibitors); chicken DT40 Tdp1-/-;hTDP1 cells + 20 nM CPT, ATP luminescence, 48 h; Potency, µM (titrated, usually from 46.2 µM), for the others: at the top dose activity change, negative = growth inhibition, usual class: inhibitors; actives 12% (n = 420,000); also: % is scaled to controls: 0 for no effect and ±100 for the full control effect; nearly all actives have a fitted effect of over 55% in size
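Chicken DT40 Tdp1-/- cells complemented with human TDP1, 400 cells/well, exposed to compounds plus 20 nM camptothecin for at least 48 h at 37 C; viability read as ATP content by CellTiter-Glo luminescence.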
TGFb SMAD3 inh – TGF-b pathway inhibition; HepG2 CAGA-GFP TGF-b/SMAD3 reporter, GFP fluorescence, 18 h; TGF-beta stimulated, 500 pg/mL final; Potency, µM (series often up to 46.1 µM), without a hit: top-dose activity, negative = inhibition, actives largely listed as inhibitors; actives 1.2% (n = 410,000); AID 588855; also: % is scaled to controls: 0 for no effect and ±100 for the full control effect; nearly all actives have a fitted effect of over 65% in size
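Inhibition was scored as loss of TGF-beta-induced (500 pg/mL final, 18 hours, 37 degrees C) GFP in HEPG2 cells carrying a CAGA-GFP reporter, in DMEM with 1% FBS. Well GFP was summed per cell; Activity was normalised to unstimulated and stimulated DMSO wells, then concentration-response fitting.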
* = called active by the depositor; ? = inconclusive; / = no result given. Sampled rows, rich in hits. Any-hit rate of the full collection: about 17%. Calls follow the shape of the dose curve; as a rule, active = well fitted curve in the direction sought with a large enough effect; inconclusive = small, poorly fitted or top-dose-only effect, or another doubt; inactive = no such curve, though single readings can be large; an effect the other way counts as inactive or inconclusive. Potency is read from the fitted curve at half-maximal effect.

SMILES	HepG2 viability	HT1080 IDH1KD tx	TDP1 cell noCPT	HT1080-NT tox	DT40 TDP1 CPT	TGFb SMAD3 inh
COc1cc(/C=C2/SC(=S)N(c3c(C)n(C)n(-c4ccccc4)c3=O)C2=O)ccc1O	-3.8%	-20.6%	?	-23.4%	?	-10.8%
CC(NC(=O)COC(=O)c1ccc(CO)cc1)C1CC2CCC1C2 (stereo not drawn)	4.6%	4.1%	4.6%	-7.0%	?	-1.0%
O=C(c1cc2c(Cl)nc3ccccc3c2s1)N1CCCCC1	-12.5%	/	?	/	?	?
Cc1cccc(C(=O)Nc2ccc(C(=O)c3ccncc3)cc2)c1	-3.8%	4.2%	14.6µM*	4.7%	?	-8.3%
CCOc1ccc(S(=O)(=O)N(C)c2ccc(OCC(=O)Nc3nc4ccccc4s3)cc2)cc1	-28.9%	6.51µM*	9.2µM*	-11.2%	11.6µM*	?
COc1ccccc1-c1nc(SCC(=O)Nc2ccc(C)c(C)c2)n[nH]1	-5.4%	/	23.1µM*	/	23.1µM*	?
CCc1nc(SCC(=O)N2CCN(C(=O)c3ccco3)CC2)c2c3c(sc2n1)CCCC3	-18.3%	?	13µM*	-12.4%	?	-12.5%
O=C(O)Cc1sc(Nc2cccc3ccccc23)nc1-c1ccc(Cl)cc1	-0.1%	-19.6%	-3.5%	11.6µM*	2.9%	-6.9%
CCCN=C(C)c1c(-c2ccccc2)[nH]n(-c2nc3ccccc3s2)c1=O	-2.6%	5.6%	25.9µM*	14.0%	?	-3.7%
Cc1ccc(NC(=O)Cn2c(=O)cnc3ccccc32)cc1S(=O)(=O)N1CCOCC1	-5.8%	-0.8%	?	0.2%	-13.3%	10.8%
C=CCn1c(SCc2ccc(C(=O)Nc3ccccc3)cc2)nnc1-c1ccccc1	0.6%	-1.5%	?	-0.4%	18.4µM*	-4.3%
Cc1[nH]n(-c2ccccc2)c(=O)c1Sc1ccc(Cl)cc1	-26.3%	-0.3%	?	-10.3%	?	0.0%
O=S(=O)(NCC(c1cccnc1)N1CCN(Cc2ccccc2)CC1)c1ccccc1 (stereo not drawn)	-21.1%	0.0%	?	-1.3%	-30.0%	-2.6%
COc1ccc(CCNC(=O)CSCc2ccc(Cl)cc2)cc1OC	-21.1%	10.0%	?	2.1%	?	?
COc1ccc2[nH]c(=O)c(CN(CC3CCCO3)C(=O)Nc3ccccc3OC)cc2c1 (stereo not drawn)	26.0%	?	10.3µM*	?	13µM*	1.3%
Cc1ccc(F)c(S(=O)(=O)NC(=O)C2(C)CCN2C(=O)C/C=C/c2ccccc2)c1 (stereo not drawn)	5.2%	0.4%	6.1%	2.1%	-9.1%	3.5%
CCCCCCSc1nnc2c(n1)OC(C)Nc1ccc(Br)cc1-2 (stereo not drawn)	-6.9%	/	-0.4%	/	-5.6%	3.5%
O=C(Nc1ccccc1)c1nc[nH]c1C(=O)NCCNC(=O)c1[nH]cnc1C(=O)Nc1ccccc1	-27.0%	-18.3%	18.4µM*	?	13µM*	1.4%
COc1ccc(NC(=O)c2c(-c3ccccc3)noc2C)c(OC)c1	0.1%	-1.0%	-29.1%	-1.3%	-27.6%	-3.0%
O=C(NCc1ccc(F)cc1)c1cccc(S(=O)(=O)N2CCOCC2)c1	-10.7%	18.7%	15.2%	4.4%	1.6%	14.6%
CCCc1nc2ccccc2c(C(=O)OC(C)C(=O)NCc2ccc3c(c2)OCO3)c1CC (stereo not drawn)	-17.1%	-27.3%	18.4µM*	-29.4%	29.1µM*	?
CN(Cc1cn(-c2ccccc2)nc1-c1cc2ccccc2o1)C(=O)CCC(=O)O	-14.1%	-6.1%	?	-6.6%	?	0.6%
COc1ccccc1C(=O)Nc1ccc(NC(=O)c2ccco2)cn1	12.7%	2.8%	20.6µM*	18.4%	?	-23.1%
CCS(=O)(=O)N1Cc2ccccc2CC1C(=O)Nc1nc(C)cs1 (stereo not drawn)	-1.2%	9.4%	?	16.2%	-1.4%	30.6%
COCCn1c(SCC(=O)c2c[nH]c3ccccc23)nc2cc(C(=O)NC(C)C)ccc2c1=O	-10.9%	/	?	/	?	?
SMILES	HepG2 viability	HT1080 IDH1KD tx	TDP1 cell noCPT	HT1080-NT tox	DT40 TDP1 CPT	TGFb SMAD3 inh
Cc1ccc(N2CCN(S(=O)(=O)c3cc(Br)cc4c3N(C(=O)C3CC3)CC4)CC2C)cc1 (stereo not drawn)	-1.5%	/	16.4µM*	/	13µM*	-4.9%
Cc1cc(SCc2ccc([N+](=O)[O-])cc2)nc(=O)[nH]1	-8.8%	2.5%	-20.9%	2.7%	5.8%	0.4%
COc1cc(Cl)ccc1OC1(C)CCN(Cc2ccc(SC)cc2)C1 (stereo not drawn)	-43.1%	?	18.4µM*	?	13µM*	?
CCOc1ccc(C)cc1S(=O)(=O)n1nc(C)cc1C	8.1%	7.1%	0.5%	?	-0.2%	6.9%
CC(=O)N1CCc2cc(S(=O)(=O)NC(CC(C)C)C(=O)NCCc3cccc(C)c3)ccc21 (stereo not drawn)	-1.6%	/	-6.7%	/	1.7%	-2.3%
Cc1ccc(Cl)cc1NC(=S)NCc1cccn1C	1.3%	1.9%	18.4µM*	-3.1%	?	-32.3%
CN1CCN(c2cc(-c3ccc(N(C)C)cc3)ncn2)CC1	/	/	-22.3%	/	7.7%	/
COc1ccc(-n2nc(C(=O)NCC(=O)NCCC3=CCCCC3)c3ccccc3c2=O)cc1	-12.3%	-10.4%	?	-11.7%	?	-2.0%
Cc1ccccc1NC(=O)c1c(-c2ccccc2)noc1C	-21.6%	3.9%	9.2µM*	1.3%	11.6µM*	2.7%
COc1cccc(CNC(=O)C2CCC(CNS(=O)(=O)c3ccc(Br)s3)CC2)c1 (stereo not drawn)	-14.4%	/	?	/	23.1µM*	6.3%
CCCCCC(=O)NC(=S)NNC(=O)CC	-2.8%	5.3%	?	2.3%	16.4µM*	-5.8%
O=C(O)C(=Cc1cccc([N+](=O)[O-])c1)c1ccc(Cl)cc1	-0.5%	6.7%	?	-0.8%	?	21.7%
N#CC1(c2ccccc2)CCN(S(=O)(=O)c2ccc(OC(F)(F)F)cc2)CC1	-26.9%	-8.4%	14.6µM*	-11.0%	-21.7%	-18.4%
COc1cccc(CNc2ccccc2O)c1OCc1ccccc1F	-1.5%	-18.9%	?	-17.8%	23.1µM*	-16.0%
Cc1cccc(C)c1NC(=O)c1c(-c2ccccc2)noc1C	7.4%	-20.1%	-8.4%	1.0%	-26.2%	0.7%
CCn1c(SCC(=O)Nc2ccc(N(C)C)cc2)nnc1-c1cccc(C)c1	12.4%	3.3%	-15.9%	-1.4%	-14.8%	23.8%
Cc1ccc(S(=O)(=O)NC(=O)C2(C)CCN2C(=O)CC2CCCC2)cc1 (stereo not drawn)	3.6%	8.4%	2.0%	28.8%	1.1%	-3.6%
O=C(C1=C[C@H](c2csc3ccccc23)C[C@H](OCc2ccc(CO)cc2)O1)N1CCN(Cc2ccccc2)CC1	-0.1%	-25.5%	?	-23.5%	?	?
